Results reported in PubChem BioAssay AID1159580 (chemical genetic matrix, 2015).
Where “and” joins values, the source holds several entries; their conditions need not be identical. Equal entries are not always repeated. Among all 5,500 compounds or so, about 2,000 (36%) were called active. About 18% were inconclusive and are not listed. Rule as the data show it: active = normalized growth mostly below about 0.91 (no sharp cut-off); inconclusive = no clear call, values can overlap the other calls; inactive = mostly above about 0.92. The list shows a part of the results.

Assay: chemical genetic growth profiling, strain panel (AID 1159580);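 also: tested at 20 µM; growth read once vehicle control cultures reached saturation at 30 °C; 1 = growth at the plate median or of vehicle wells; lower values mean less growth of the strain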
Settings: S. cerevisiae deletion strains, growth OD

Measured: normalized growth

CCN(CC)CCOC(=O)C(Cc1cccc2ccccc12)CC1CCCO1 (stereo not given)
inactive: locus YAL013W, strain DEP1, stronger effect = lower value 1.03 | locus YAL021C, strain ccr4, stronger effect = lower value 1 | locus YAL026C, strain drs2, stronger effect = lower value 1.01 | locus YAL030W, strain snc1, stronger effect = lower value 0.998 | locus YBL061C, strain skt5, stronger effect = lower value 1.01 | locus YBR009C, strain hhf1, stronger effect = lower value 1.01 | locus YBR021W, strain FUR4, stronger effect = lower value 1.02 | locus YBR023C, strain chs3, stronger effect = lower value 1.01 | locus YBR171W, strain sec66, stronger effect = lower value 1.02 | locus YBR229C, strain ROT2, stronger effect = lower value 1 | locus YBR231C, strain swc5, stronger effect = lower value 0.995 | locus YBR279W, strain paf1, stronger effect = lower value 1.01 | locus YCL011C, strain gbp2, stronger effect = lower value 1.01 | locus YCL016C, strain dcc1, stronger effect = lower value 1.01 | locus YCL029C, strain bik1, stronger effect = lower value 1.01 | locus YCL061C, strain MRC1, stronger effect = lower value 1.01 | locus YCL069W, strain vba3, stronger effect = lower value 1.01 | locus YCR088W, strain abp1, stronger effect = lower value 1 | locus YDL005C, strain med2, stronger effect = lower value 1.01 | locus YDL035C, strain GPR1, stronger effect = lower value 1.02 | locus YDL040C, strain nat1, stronger effect = lower value 1.01 | locus YDL074C, strain BRE1, stronger effect = lower value 1.02 | locus YDL101C, strain DUN1, stronger effect = lower value 1 | locus YDL134C, strain PPH21, stronger effect = lower value 1.01 | locus YDL185W, strain tfp1, stronger effect = lower value 1.01 | locus YDL192W, strain arf1, stronger effect = lower value 1.01 | locus YDR001C, strain nth1, stronger effect = lower value 1.01 | locus YDR069C, strain doa4, stronger effect = lower value 1.02 | locus YDR101C, strain arx1, stronger effect = lower value 1.02 | locus YDR137W, strain rgp1, stronger effect = lower value 1.07 | locus YDR159W, strain sac3, stronger effect = lower value 1.02 | locus YDR162C, strain NBP2, stronger effect = lower value 1.02 | locus YDR195W, strain ref2 0.996 | locus YDR297W, strain sur2, stronger effect = lower value 1.01 | locus YDR318W, strain mcm21, stronger effect = lower value 1 | locus YDR334W, strain swr1, stronger effect = lower value 1.01 | locus YDR335W, strain msn5, stronger effect = lower value 1.01 | locus YDR388W, stronger effect = lower value 1.01 | locus YDR392W, strain spt3, stronger effect = lower value 1.01 | locus YDR502C, strain sam2, stronger effect = lower value 1.01 | locus YEL003W, strain gim4, stronger effect = lower value 1.01 | locus YEL037C, strain rad23, stronger effect = lower value 1.01 | locus YEL061C, strain CIN8 (second series), stronger effect = lower value 1.01 | locus YEL061C, strain CIN8, stronger effect = lower value 1.01 | locus YER015W, strain faa2, stronger effect = lower value 1.01 | locus YER016W, strain bim1, stronger effect = lower value 1.01 | locus YER110C, stronger effect = lower value 0.99 | locus YER111C, strain swi4, stronger effect = lower value 1.01 | locus YER155C, strain BEM2 (second series), stronger effect = lower value 1.01 | locus YER155C, strain BEM2, stronger effect = lower value 1 | locus YER167W, strain BCK2, stronger effect = lower value 1.01 | locus YFR010W, strain ubp6, stronger effect = lower value 1.02 | locus YGL078C, strain dbp3, stronger effect = lower value 1.02 | locus YGL086W, strain mad1, stronger effect = lower value 1.01 | locus YGL167C, strain pmr1, stronger effect = lower value 1.01 | locus YGL173C, strain kem1, stronger effect = lower value 1.01 | locus YGL227W, strain vid30, stronger effect = lower value 1 | locus YGL240W, strain doc1, stronger effect = lower value 1.01 | locus YGL248W, strain PDE1, stronger effect = lower value 1.01 | locus YGL253W, strain hxk2, stronger effect = lower value 1.01 | locus YGR078C, strain PAC10, stronger effect = lower value 1.03 | locus YGR135W, strain pre9, stronger effect = lower value 0.998 | locus YGR252W, strain gcn5, stronger effect = lower value 1.02 | locus YHR013C, strain ard1, stronger effect = lower value 1.01 | locus YHR027C, strain rpn1, stronger effect = lower value 1.01 | locus YHR030C, strain SLT2, stronger effect = lower value 1.01 and 0.997 | locus YHR079C, strain IRE1 (second series), stronger effect = lower value 1 | locus YHR079C, strain IRE1, stronger effect = lower value 0.985 | locus YHR094C, strain hxt1, stronger effect = lower value 0.997 | locus YHR129C, strain ARP1, stronger effect = lower value 1.01 | locus YHR142W, strain chs7, stronger effect = lower value 1.02 | locus YHR200W, strain rpn10, stronger effect = lower value 1.01 | locus YIL066C, strain RNR3, stronger effect = lower value 1.03 | locus YIL073C, strain SPO22, stronger effect = lower value 1.08 | locus YIL125W, strain kgd1, stronger effect = lower value 1 | locus YIR030C, strain dcg1, stronger effect = lower value 1.01 | locus YJL092W, strain hpr5, stronger effect = lower value 1.01 | locus YJL095W, strain BCK1 (second series), stronger effect = lower value 1 | locus YJL095W, strain BCK1, stronger effect = lower value 1.03 and 0.993 | locus YJL115W, strain asf1, stronger effect = lower value 1 | locus YJL129C, strain trk1, stronger effect = lower value 0.998 | locus YJL134W, strain LCB3, stronger effect = lower value 1 | locus YJL154C, strain vps35, stronger effect = lower value 1.01 | locus YJL164C, strain tpk1, stronger effect = lower value 1.01 | locus YJL166W, strain qcr8, stronger effect = lower value 1 | locus YJL168C, strain set2, stronger effect = lower value 0.998 | locus YJL187C, strain SWE1 (second series), stronger effect = lower value 1.02 | locus YJL187C, strain SWE1, stronger effect = lower value 1.01 | locus YJR043C, strain POL32, stronger effect = lower value 1.02 | locus YJR066W, strain TOR1, stronger effect = lower value 0.95 | locus YKL009W, strain mrt4, stronger effect = lower value 0.989 | locus YKL068W, stronger effect = lower value 1 | locus YKL085W, strain MDH1 (second series), stronger effect = lower value 1 | locus YKL085W, strain MDH1, stronger effect = lower value 1 | locus YKL160W, strain elf1, stronger effect = lower value 1 | locus YKR001C, strain vps1, stronger effect = lower value 1.01 | locus YKR026C, strain gcn3, stronger effect = lower value 1.01 | locus YKR091W, strain srl3, stronger effect = lower value 1 | locus YLL001W, strain dnm1, stronger effect = lower value 0.999 | locus YLL026W, stronger effect = lower value 1 | locus YLL041C, strain sdh2, stronger effect = lower value 1.01 | locus YLR027C, strain aat2, stronger effect = lower value 1.01 | locus YLR039C, strain RIC1, stronger effect = lower value 1.11 | locus YLR058C, strain SHM2, stronger effect = lower value 1.01 | locus YLR102C, strain apc9, stronger effect = lower value 0.992 | locus YLR113W, strain HOG1, stronger effect = lower value 0.986 | locus YLR221C, strain rsa3, stronger effect = lower value 1.01 | locus YLR258W, strain gsy2, stronger effect = lower value 1 | locus YLR262C, strain YPT6 (second series), stronger effect = lower value 1.03 | locus YLR262C, strain YPT6, stronger effect = lower value 1.06 | locus YLR268W, strain sec22, stronger effect = lower value 1.02 | locus YLR320W, strain mms22, stronger effect = lower value 1.03 | locus YLR330W, strain CHS5, stronger effect = lower value 1.01 | locus YLR342W, strain FKS1 (second series), stronger effect = lower value 1.02 | locus YLR342W, strain FKS1, stronger effect = lower value 1.01 | locus YLR357W, strain rsc2, stronger effect = lower value 0.998 | locus YLR370C, strain arc18, stronger effect = lower value 1.01 | locus YLR371W, strain rom2, stronger effect = lower value 1.01 | locus YLR384C, strain iki3, stronger effect = lower value 1.02 | locus YLR418C, strain cdc73, stronger effect = lower value 1.02 | locus YML016C, strain PPZ1, stronger effect = lower value 1 | locus YML032C, strain rad52, stronger effect = lower value 1.01 | locus YML120C, strain ndi1, stronger effect = lower value 1 | locus YML124C, strain tub3, stronger effect = lower value 1 | locus YMR058W, strain fet3, stronger effect = lower value 1.01 | locus YMR078C, strain ctf18, stronger effect = lower value 1.02 | locus YMR125W, strain sto1, stronger effect = lower value 1.01 | locus YMR129W, stronger effect = lower value 1.01 | locus YMR205C, strain PFK2, stronger effect = lower value 1.02 | locus YMR223W, strain ubp8, stronger effect = lower value 1.02 | locus YMR231W, strain pep5, stronger effect = lower value 1.02 | locus YMR307W, strain GAS1, stronger effect = lower value 0.965 | locus YNL067W, strain RPL9B, stronger effect = lower value 1.03 | locus YNL071W, strain lat1, stronger effect = lower value 1.01 | locus YNL153C, strain GIM3, stronger effect = lower value 1.03 | locus YNL183C, strain NPR1, stronger effect = lower value 0.939 | locus YNL209W, strain ssb2, stronger effect = lower value 1.02 | locus YNL233W, strain BNI4, stronger effect = lower value 1.03 | locus YNL248C, strain rpa49, stronger effect = lower value 1.01 | locus YNL250W, strain rad50, stronger effect = lower value 1.01 | locus YNL271C, strain bni1, stronger effect = lower value 0.998 | locus YNL298W, strain CLA4, stronger effect = lower value 0.998 | locus YNL307C, strain MCK1, stronger effect = lower value 1.02 | locus YNL322C, strain KRE1 (second series), stronger effect = lower value 0.996 | locus YNR049C, strain mso1, stronger effect = lower value 0.997 | locus YNR052C, strain pop2, stronger effect = lower value 0.993 | locus YOL006C, strain TOP1, stronger effect = lower value 1.14 | locus YOL012C, strain htz1 0.825 | locus YOL147C, strain pex11, stronger effect = lower value 1 | locus YOR001W, strain rrp6, stronger effect = lower value 1.01 | locus YOR061W, strain CKA2, stronger effect = lower value 1.01 | locus YOR069W, strain VPS5, stronger effect = lower value 1 | locus YOR070C, strain gyp1, stronger effect = lower value 1 | locus YOR080W, strain dia2, stronger effect = lower value 1 | locus YOR083W, strain WHI5, stronger effect = lower value 1.01 | locus YOR106W, strain vam3, stronger effect = lower value 0.998 | locus YOR136W, strain idh2, stronger effect = lower value 1.01 | locus YOR144C, strain elg1, stronger effect = lower value 1 | locus YOR184W, strain ser1, stronger effect = lower value 1.01 | locus YOR231W, strain MKK1, stronger effect = lower value 0.978 | locus YOR265W, strain rbl2, stronger effect = lower value 1 | locus YOR270C, strain vph1, stronger effect = lower value 1.03 | locus YOR290C, strain snf2, stronger effect = lower value 1 | locus YOR316C, strain cot1, stronger effect = lower value 1.01 | locus YPL051W, strain arl3, stronger effect = lower value 1 | locus YPL055C, strain LGE1, stronger effect = lower value 1.02 | locus YPL078C, strain atp4, stronger effect = lower value 1.01 | locus YPL106C, strain sse1, stronger effect = lower value 1.01 | locus YPL240C, strain hsp82, stronger effect = lower value 1 | locus YPL256C, strain CLN2, stronger effect = lower value 0.964 | locus YPR119W, strain clb2, stronger effect = lower value 0.996 | locus YPR141C, strain kar3, stronger effect = lower value 1.01 | locus YPR163C, strain tif3, stronger effect = lower value 1.01 | locus YPR167C, strain met16, stronger effect = lower value 1 | strain wtn01, stronger effect = lower value 1
